The results in this text go back to PubChem BioAssay AID1851 (National Center for Advancing Translational Sciences (NCATS), 2009).

The whole screen tested about 16,000 compounds, of which about 5,100 (32%) were called active. Another 25% or so got no clear call; they are omitted. The list shows a part of the results. Values without a mark were called inactive. The call rests on the fitted dose curve; in most records, active means well fitted curve in the direction sought with a large enough effect; inconclusive means small, poorly fitted or top-dose-only effect, or effect the other way; inactive means no such curve, though single readings can be large or run the other way.
On the % scale 0 is the no-effect control and ±100 the full control effect.

The target in this assay is Cytochrome P450 3A4 (Homo sapiens) (UniProt P08684). The assay can be described thus: Cytochrome panel assay with activity outcomes. To be noted: recombinant CYP, pro-luciferin dealkylation, luminescence, p450-cyp3a4; series mostly up to 57.1 µM.
Chain of Cytochrome P450 3A4 (Homo sapiens) (P08684 whole entry, looked up): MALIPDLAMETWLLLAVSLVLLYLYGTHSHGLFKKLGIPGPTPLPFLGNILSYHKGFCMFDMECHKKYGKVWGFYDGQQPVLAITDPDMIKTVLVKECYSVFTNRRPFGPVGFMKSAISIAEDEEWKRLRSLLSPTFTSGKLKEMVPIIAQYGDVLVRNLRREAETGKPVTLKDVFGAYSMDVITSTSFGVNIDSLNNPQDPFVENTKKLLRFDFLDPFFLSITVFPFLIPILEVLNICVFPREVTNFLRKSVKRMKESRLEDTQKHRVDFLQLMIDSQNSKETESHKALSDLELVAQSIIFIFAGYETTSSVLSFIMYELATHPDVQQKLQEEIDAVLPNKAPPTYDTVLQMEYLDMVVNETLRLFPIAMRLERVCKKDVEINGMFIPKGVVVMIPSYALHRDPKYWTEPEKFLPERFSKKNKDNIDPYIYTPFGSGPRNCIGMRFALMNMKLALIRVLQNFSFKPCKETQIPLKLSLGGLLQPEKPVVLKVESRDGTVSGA
Take `Cc1cccc2c1OCC/C2=N\NC(=O)COc1ccccc1`: the AC50 was 15.8 µM (active).
Same read-out and setting: the value for `CCCCOC(=O)Nc1ccc(C)c(Cl)c1` was “inactive”.
`COc1cccc(Nc2ncc3nc(-c4cc(F)cc(F)c4)c(=O)n(CCC#N)c3n2)c1`: the AC50 is 10 µM (active).
Still for that read-out and setting: to `NCCC(=O)NCCc1cnc[nH]1` belongs “inactive”; to `Cc1cccc(NC(=O)c2cccc(N3C(=O)C4C5CCC(C5)C4C3=O)c2)c1C` (configuration not stated), 11.2 µM (active).
Turning to `COc1cc2c3cc1Oc1cc(ccc1O)C[C@@H]1c4c(cc(OC)c(O)c4Oc4ccc(cc4)C[C@H]3[N+](C)(C)CC2)CC[N+]1(C)C`, the activity, negative = inhibition is 0.655% [at 11.4 µM].
As for `CSc1nsc(SC)c1C(=O)Nc1ccc(C)cc1`, the AC50 is 7.94 µM (active).
Still for that read-out and setting: to `Cc1ccc(CN2C(=O)CCC2C(=O)NCc2cccnc2)cc1` (configuration not stated) belongs 2.24 µM (active).
In the case of `CC(C)OC(=O)/C(=C\C=C\c1ccccc1)NC(=O)c1ccccc1`, the AC50 result is “inactive”.
In the case of `COc1ccc(C2c3c(ncn(CCN4CCOCC4)c3=N)Oc3ccc4ccccc4c32)cc1OC` (configuration not stated), the AC50 was 3.16 µM (active).
Take `CCOC(=O)C1(S(=O)(=O)c2ccccc2)CCN(Cc2ccccc2)CC1`: the AC50 was 5.01 µM (active).
Still for that read-out and setting: to `CCNC(=S)N1CC(C)OC(C)C1` (configuration not stated) belongs “inactive”.
In the case of `CN(Cc1ccco1)c1ncncc1-c1ccc2c(c1)OCO2`, the AC50 is 1.26 µM (active).
In the case of `CC1(C)C(=O)C(c2ccccc2)=C2CN3C(=O)N(CCc4ccccc4)C(=O)C3(Cc3ccc(C(F)(F)F)cc3)C=C21` (configuration not stated), the AC50 is 2 µM (active).
For `CN(Cc1ccco1)c1ccnc(-c2ccoc2)n1`, the AC50 result is “inactive”.
For the compound `CC(C(=O)Nc1cccnc1)N1C(=O)C2C3C=CC(C3)C2C1=O` (configuration not stated), the AC50 is 12.6 µM (active).
Regarding `Cc1ccc(S(=O)(=O)N(CC(=O)N2CCN(c3ccc(F)cc3)CC2)C2CCCCC2)cc1`, the AC50 is 1 µM (active).
Turning to `CSc1nc(C)cc(Nc2ccc(O)c(CN3CCOCC3)c2)n1`, the activity, negative = inhibition was 0.709% [at 11.4 µM].
Take `Cc1cc(NC(=O)CSc2nnc(-c3ccccc3)n2Cc2ccco2)no1`: the AC50 was 15.8 µM (active).
Consider `CCC(C)(C)c1ccc(Oc2cccc(C(=O)O)c2)cc1`, for which the activity, negative = inhibition is -2.44% [at 11.4 µM].
With `CC(C)(C)NC(=O)C(=O)N/N=C/c1ccc(Br)cc1`, the AC50 result was “inactive”.
Same read-out and setting: to `CCOc1ccc(NC(=O)CN2CCN(S(=O)(=O)c3ccc(Cl)cc3)CC2)cc1` belongs 14.1 µM (active).
For the compound `CN(Cc1cnc2nc(N)nc(N)c2n1)c1ccc(C(=O)N[C@@H](CCC(=O)O)C(=O)O)cc1`, the AC50 entry is “inactive”.
For `O=C(O)CN=C1NC2(CCCC2)Cc2ccccc21`, the AC50 entry is “inactive”.
Turning to `COc1cccc(/C=N/NC(=O)c2c(-c3ccccc3)noc2C)c1`, the activity, negative = inhibition was -3.56% [at 2.29 µM].
On to `Cn1c(=O)c2[nH]c(-c3ccccc3)nc2n(C)c1=O`, for which the AC50 entry is “inactive”.
For `Cn1c(C(=O)O)c(CC(=O)NCc2cccnc2)c2ccccc21`, the AC50 result is “inactive”.
Take `Nc1nc(=S)[nH]c2c1C1(CCCC1)Cc1ccccc1-2`: the AC50 was 20 µM (active).
`Cc1ccccc1-c1cncnc1N1CCN(C)CC1`: the AC50 was 1.58 µM (active).
Same read-out and setting: the value for `O=C1c2ccc3c4c(ccc(c24)C(=O)N1c1ccc2ccccc2c1)CC3` was “inactive”; that for `CCCN(CCC)C(=S)NC(=O)c1ccc(Cl)cc1Cl` was 14.1 µM (active).
Consider `COC(=O)C/C=C\[C@@H](C)[C@@H](/C=N\O[C@@H](C)c1cn([C@H](CO)Cc2ccccc2)nn1)OC`, for which the AC50 is 3.98 µM (active).
Turning to `Nc1c(OCC(=O)O)ccc2cc(S(=O)(=O)O)ccc12`, the activity, negative = inhibition is -9.68% [at 11.4 µM].
`O=c1oc2c(CN3CCOCC3)c(O)ccc2c2ccccc12`: the activity, negative = inhibition is -4.65% [at 2.29 µM].
Regarding `NCCc1nc(-c2nc(C(=O)O)cs2)cs1`, the activity, negative = inhibition is -14.8% [at 11.4 µM].
For `N#Cc1cccc(-c2nc(NCCN3CCOCC3)c3ccccc3n2)c1`, the AC50 was 12.6 µM (active).
On the same count and under the same terms, the value for `CN(C)c1ncc2nc(-c3cccc(C#N)c3)c(=O)n(C[C@H]3CCCO3)c2n1` was “inactive”; that for `COc1ccccc1CNC(=O)C/C(C)=N/NC(=O)Cc1ccccc1` was 7.94 µM (active).
Regarding `O=C(NCC1CCC(C(=O)O)CC1)OCc1ccccc1` (configuration not stated), the AC50 entry is “inactive”.
Same read-out and setting: to `O=C(O)c1cc2ccccc2c(Cc2cc3ccccc3c(C(=O)O)c2O)c1O` (tested in a mixture with another compound) belongs “inactive”.
The same measure, in the same setting: to `CCc1c2c(nc3ccc(OC)cc13)COC2` belongs 15.8 µM (active).
As to `CCC(C)NS(=O)(=O)c1ccc(NC(=O)CCC2CCCCC2)cc1` (configuration not stated), the activity, negative = inhibition was 14.9% [at 2.29 µM].
Consider `O=C1NCC2(CCN(CCc3ccccc3)CC2)O1`, for which the AC50 result is “inactive”.
For `O=C(Oc1ccccc1N1C(=O)C2CCCCC2C1=O)c1ccccc1` (configuration not stated), the activity, negative = inhibition is -1.02% [at 2.29 µM].
Consider `CC(C)/C(=N/[N+](C)(C)C)c1ccccc1`, for which the activity, negative = inhibition was -14.9% [at 11.4 µM].
Take `Cc1cc(C)c(NC(=O)C[C@H](CC(=O)O)c2cccc3ccccc23)c(C(=O)N2CCC3(CCCC3)CC2)c1`: the AC50 was 15.8 µM (active).
As to `C[C@]12C=CC(=O)C=C1CC[C@@H]1[C@H]3C[C@@H](O)[C@](O)(C(=O)CO)[C@@]3(C)C[C@H](O)[C@]12F`, the activity, negative = inhibition was -2.5% [at 25.6 µM].
Turning to `CS(=O)(=O)N(Cc1cc2ccccc2[nH]c1=O)C1CCCCC1`, the AC50 was 2.24 µM (active).
Consider `COCCSc1nnc(NC(=O)C(C)(C)C)s1`, for which the AC50 result was “inactive”.
Turning to `O=C(NCCc1ccc(Cl)cc1)Nc1cccc(Cl)c1`, the AC50 was 14.1 µM (active).
Still for that read-out and setting: the value for `O=C(CN1CCN(S(=O)(=O)c2ccc(Cl)cc2)CC1)Nc1ccc2c(c1)OCO2` was 1 µM (active).
On to `C=CCn1c(Cc2c[nH]c3ccccc23)nnc1SCC(=O)NCc1ccccc1`, for which the activity, negative = inhibition was -3.87% [at 2.29 µM].
For the compound `O=C(O)CC[C@]1(C(=O)O)CCC(=O)c2ccccc21`, the activity, negative = inhibition was -0.615% [at 11.4 µM].
As for `Cc1cccc(CNc2ncncc2-c2cccnc2)c1`, the AC50 was 0.631 µM (active).
As to `Cc1c(Cl)c(S(N)(=O)=O)cc(S(N)(=O)=O)c1NC(=O)c1ccc(Cl)cc1`, the activity, negative = inhibition is 3.55% [at 11.4 µM].
As for `CN(C/C=C\c1ccccc1)Cc1cccc2ccccc12`, the activity, negative = inhibition is -6.8% [at 25.6 µM].
`COC(=O)\C(C(C)=O)=C(/C=C/C=C/C=C/N(C)C)N(C)C`: the activity, negative = inhibition was 1.83% [at 2.29 µM].
Turning to `COc1cc(N=C(N)N=C(N)N)c2ncccc2c1`, the activity, negative = inhibition is -8.88% [at 11.4 µM].
Same read-out and setting: to `NCCCc1ccc2oc3ccccc3c2c1` belongs 0.505% [at 11.4 µM].
On to `CCc1sc(-c2c(C#N)c(N)nc3c2CCCCCC3)cc1[N+](=O)[O-]`, for which the activity, negative = inhibition was -20.1% [at 2.29 µM].
In the case of `C[C@@H]1C[C@H](OC(=O)[C@@H](O)c2ccccc2)CC(C)(C)N1C`, the AC50 result is “inactive”.
On the same count and under the same terms, the value for `CCOC(=O)c1ccc(N/C(=N\S(=O)(=O)c2ccccc2C)c2ccccc2)cc1` was 2 µM (active); that for `N[C@@H](CO)C(=O)O` was “inactive”.
Take `Cn1c(=O)c2[nH]c(CCCCC(=O)O)nc2n(C)c1=O`: the activity, negative = inhibition was -10.1% [at 11.4 µM].
Regarding `O=C(c1cc(C(F)(F)F)cc(C(F)(F)F)c1)N1CCC[C@@]2(CCN(c3ccncc3)C2)C1`, the AC50 is 6.31 µM (active).
As for `CN1CCCN(C2C3CC4CC(C3)CC2C4)CC1` (configuration not stated), the AC50 entry was “inactive”.
Consider `Cc1scc2c1N(C(=O)CN1CCN(C)CC1)c1ccccc1NC2=O`, for which the AC50 result was “inactive”.
In the case of `CC(C)(C)NS(=O)(=O)c1ccc(NC(=O)c2cc(-c3ccccc3)nc3ccccc23)cc1`, the AC50 result is “inactive”.
As to `COc1ccccc1CNc1ncnc2ccc(-c3cccc(C#N)c3)cc12`, the concentration at half-maximal activity (AC50) is 7.94 µM (active).
Still for that read-out and setting: to `CN(C)/C=C/C(=O)c1ccc(Cl)cc1` belongs “inactive”.
For the compound `Cc1cc(-c2ccc(/C=N/n3cnnc3)o2)c([N+](=O)[O-])cc1C`, the AC50 result was “inactive”.
The same measure, in the same setting: the value for `Cc1nc2cnc(Oc3ccccc3)nc2n(C)c1=O` was “inactive”; that for `CCOC(=O)C1=C(c2ccccc2)N=c2s/c(=C\c3ccc(O)cc3)c(=O)n2C1c1cccs1` (configuration not stated) was 3.55 µM (active); that for `NC[C@H](O)C1CCCCCCC1` was “inactive”.
With `CCn1c(SCC(=O)c2ccccc2)nnc1-c1cccs1`, the AC50 was 8.91 µM (active).
As for `N#Cc1c(-c2ccccc2)no[n+]1[O-]`, the AC50 is 12.6 µM (active).
With `O=C(c1ccncc1)N1CCC[C@@]2(CCN(Cc3ccccc3)C2)C1`, the AC50 was 15.8 µM (active).
As for `Cc1ncc([N+](=O)[O-])n1CCO`, the AC50 result was “inactive”.
The same measure, in the same setting: to `Cc1ccccc1OCCCN1CCCC1` belongs “inactive”.
On the same count and under the same terms, to `O=c1c(-c2nc3ccccc3s2)cccn1Cc1ccccc1` belongs 17.8 µM (active).
Take `Cc1cccc(NC(=O)CCS(=O)(=O)c2cccc3nsnc23)c1C`: the activity, negative = inhibition was -25.6% [at 2.29 µM].
For `C=CCSc1nnc(-c2cc3c(C(F)(F)F)nn(C)c3s2)n1C`, the AC50 is 8.91 µM (active).
The same measure, in the same setting: the value for `O=C(Nc1ccc2c(c1)OCCO2)c1cc2sccc2n1Cc1ccc(F)cc1` was 5.01 µM (active); that for `O=C(Nc1ccccc1C(=O)Nc1ccc2c(c1)OCO2)c1ccco1` was 1.26 µM (active); that for `Cc1ccc(C2Nc3ccccc3C(=O)N2Cc2ccco2)cc1` (configuration not stated) was 14.1 µM (active).
`CN1CCCN(S(=O)(=O)c2ccc3c(c2)OCCO3)CC1`: the AC50 entry was “inactive”.
With `Clc1ccc(C2=C3CCCCn4c(-c5ccccc5)c[n+](c43)C2)cc1`, the AC50 result is “inactive”.
For `Cc1cccc2nc(C(F)(F)F)nc(=O)n12`, the activity, negative = inhibition is 0.743% [at 2.29 µM].
With `CC(/C=N/NC(=O)Cc1cccs1)=C\c1ccco1`, the activity, negative = inhibition is 1.99% [at 2.29 µM].
For `Cc1cc(C)nc(NC(=O)c2cccc([N+](=O)[O-])c2C)n1`, the AC50 entry was “inactive”.
Turning to `O=C(O)CNc1ccc(C(=O)O)cc1`, the activity, negative = inhibition was -7.89% [at 11.4 µM].
For the compound `O=C(CSc1ccccc1C(=O)O)NCc1ccco1`, the AC50 result was “inactive”.
In the case of `COc1cccc(CNCCc2c[nH]c3ccccc23)c1OCc1ccccc1F`, the AC50 is 4.47 µM (active).
Still for that read-out and setting: the value for `O=C(Nc1ccccc1)N1CCSc2cc(Cl)ccc21` was “inactive”.
The same measure, in the same setting: the value for `C[C@@H](CC(=O)O)[C@@H](N)C(=O)O` was “inactive”.
Same read-out and setting: to `CCCCOC(=O)c1ccc(O)cc1` belongs “inactive”; to `COc1ccc(Oc2ncc3nc(-c4ccc(F)cc4)c(=O)n(Cc4cccs4)c3n2)cc1`, 15.8 µM (active).
